# Screening results: PubChem, several laboratories
# MsrA act: activates bovine MsrA enzyme; purified bovine MsrA, absorbance read-out; activation, % at 10.6 µM; hit rate 0.3% among 360,000; AID 602163; in the data active = activation above about 7.5%;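 also: 0% = vehicle and 100% = reference activator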
# rCAG binder: r(CAG) repeat RNA binding; inhibition, % at 3 µM; hit rate 1.3% among 370,000; TO-PRO-1 dye displacement fluorescence; AID 651821;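 active = inhibition above the plate cutoff, the mean of all test compounds on that plate plus 3 SD, cut at about 35% in these data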;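 also: 0% = DMSO alone and 100% = 100 µM mitoxantrone as full dye displacement; higher means more dye released from RNA so lower well fluorescence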
# DAGLB inh: blocks human DAGLB lipase activity; Q8NCG7; HEK293T DAGLB membrane lysate, EnzChek fluorogenic substrate; inhibition, % at 5.17 µM; hit rate 0.059% among 340,000; in the data active = inhibition above about 34%;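 also: 0% = enzyme with vehicle and 100% = wells lacking enzyme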
# Pemphigus Ab inh: human desmoglein-3 autoantibody binding inhibition. P32926. DSG3-coupled beads, scFv-anti-DSG3-GFP binding, flow cytometry; stronger effect = lower value. binding (percent of control), % at 10 µM. hit rate 0.48% among 310,000. AID 588358;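 active = binding more than 3 SD below its plate's average and above zero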;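 also: hits lower antibody fragment binding to DSG3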
# NadD block: NadD (S. aureus) enzyme inhibition. purified NadD enzyme, colorimetric absorbance read-out. inhibition, % at 20 µM. hit rate 0.78% among 360,000. AID 602399; in the data active = inhibition above about 26%
# MsrA inhibitor: inhibits bovine methionine sulfoxide reductase A; AID 651718; purified bovine MsrA, absorbance read-out; hit rate 0.75% among 360,000; inhibition, % at 15.5 µM;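 also: 0% = vehicle wells with enzyme and 100% = reference inhibitor wells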
# MsrA conf: confirmation of bovine MsrA inhibitors; shares compounds with MsrA inhibitor; purified bovine MsrA, absorbance read-out; inhibition, % at 15.5 µM; hit rate 41% among 2,300; AID 651822;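 also: coupled to thioredoxin reductase with NADPH and selenocystamine and DMSO as substrate; 0% = vehicle only and 100% = full effect of reference inhibitor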
# rCAG binder conf: r(CAG) RNA repeat binding, confirmation | TO-PRO-1 dye displacement fluorescence | AID 652065 | hit rate 70% among 4,300 | inhibition, % at 3 µM | shares compounds with rCAG binder;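 active = inhibition above a per-plate cutoff, the mean inhibition of sample wells plus 3 SD, cut at about 35% in these data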;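 also: loss of TO-PRO-1 fluorescence as compound displaces dye from 1x1 AA loop RNA; 0% = DMSO only wells and 100% = 100 µM mitoxantrone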
# DNA CAG counter: disrupts DNA CAG TO-PRO-1 complex, flagging rCAG hits | shares compounds with rCAG binder | d(CAG) DNA oligo TO-PRO-1 dye displacement, fluorescence | inhibition, % at 3 µM | hit rate 94% among 4,300;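 active = inhibition above its plate's cutoff, the mean test-well inhibition plus 3 SD, cut at about 4.8% in these data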;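 also: 0% = DNA dye mix with DMSO and 100% = 100 µM mitoxantrone; hits displace the dye from DNA and so lower well fluorescence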
# * = called active by the depositor; / = not tested or not shown; ! = repeats disagree. In the library only some 3.2% were active in any assay of this set; here they are far more common. Rule as the data show it, unless noted: active = inhibition above about 4.5%; inactive = the rest.
SMILES,MsrA act,rCAG binder,DAGLB inh,Pemphigus Ab inh,NadD block,MsrA inhibitor,MsrA conf,others
COc1ccccc1-n1c(O)c(C=Nc2c(C)n(C)n(-c3ccccc3)c2=O)c(=O)[nH]c1=O,-4,0,-2,101,2,5.4*,4.8*,
CN(C)c1ccc(C=C2C(=O)NC(=S)NC2=O)cc1[N+](=O)[O-],-8,-1,4,99,-4,7.3*,3,
Cc1cc(N2CCNC[C@H]2C)ccc1N1CCN[C@@H](C)C1,/,3,/,/,/,0,/,
COc1cc(/C=C2\C(=O)NC(=O)N(CCc3ccc(F)cc3)C2=O)ccc1O,-13,43*,15,90,1,7.6*,4,rCAG binder conf=5;DNA CAG counter=1
COc1ccc2c(C)c(CC(=O)N3C[C@H]4C[C@@H](C3)c3cccc(=O)n3C4)c(=O)oc2c1C,-4,-1,2,/,8,4.9*,2,
CCOP(=O)(Nc1ccc2c(c1)C(=NNC(N)=S)c1ccccc1-2)OCC,-1,8,3,/,2,15*,11*,
O=c1[nH]c(=S)n(C2CC2)c(O)c1/C=N/Nc1ccccc1,-4,13,7,102,3,2,/,
COc1cc(C=C2C(=O)NC(=O)NC2=O)ccc1O,0,-5,0,132,-2,3,/,
COc1ccc(-c2cc(=Nc3cccc(C(=O)O)c3)c3cc(C)ccc3o2)cc1,-4,11,-8,101,7,2,/,
O=C(NC1CN2CCC1CC2)c1cc(-c2ccc(Cl)cc2)nc2ccccc12 (stereo unspecified),/,15,/,/,/,/,/,
CC(C)CC(=O)Nc1ccc(S(=O)(=O)N2CC3CC(C2)c2cccc(=O)n2C3)cc1 (stereo unspecified),-2,-1,-1,99,-2,0,/,
CC1=CC(=C2C(=O)NC(=O)NC2=O)C=C(C(F)(F)F)N1C(C)C,-5,0,-1,98,10,4.9*,2,
COc1ccc2c(c1)/C(=C/c1cnc[nH]1)C(=O)N2,-7,3,6,98,3,3,/,
O=c1[nH]c(=S)n(-c2ccccc2)c(O)c1C=NCCN1CCNCC1,-4,0,-2,87,-4,5.4*,2,
CCOc1ccc(N2C(=O)NC(=O)/C(=C/c3cnc(SC)nc3)C2=O)cc1,-8,3,0,102,-5,1,/,
O=C1C2CC=CCC2C(=O)N1SC(Cl)(Cl)Cl (stereo unspecified),/,5,/,/,/,0,/,
C[n+]1c(-c2ccccc2)c2cc(N)ccc2c2ccc(N)cc21,4,41*,4,80,19,44*,34*,rCAG binder conf=49*;DNA CAG counter=63*
O=C1NC(=O)N(CC2CCCO2)C(=O)/C1=C/c1cccs1 (stereo unspecified),-3,6,4,/,-1,1,/,
N/C(=N\N=C/c1ccc(-c2ccc(O)c(C(=O)O)c2)o1)N[N+](=O)[O-],-4,58*,4,96,4,5.2*,4.7*,rCAG binder conf=67*;DNA CAG counter=28*
Cc1nc2ccsc2c(=O)n1-c1ccccc1Cl,1,-1,1,/,3,-1,/,
Cc1nc2ccc(Br)cc2c(=O)n1-c1ccc([N+](=O)[O-])c(C(F)(F)F)c1,-7,2,-1,104,-2,0,/,
CC(=O)Nc1ccc(N=Cc2c(O)n(Cc3ccco3)c(=O)[nH]c2=O)cc1,-4,8,/,88,4,5.2*,6.0*,
O=C1Nc2ccccc2/C1=C/c1cnc[nH]1,-3,1,1,96,-6,6.4*,4,
COc1cc(C(=O)NN=Cc2ccc(N(CCCl)CCCl)cc2)cc(OC)c1OC,-6,10,-2,121,6,5.2*,4,
COc1cc2c(cc1O)C[C@H]1c3c(cc(O)c(OC)c3-2)CCN1C,-4,3,0,109,4,21*,9.2*,
SMILES,MsrA act,rCAG binder,DAGLB inh,Pemphigus Ab inh,NadD block,MsrA inhibitor,MsrA conf,others
O=C1NC(=O)C(=Cc2ccc(-c3ccccc3[N+](=O)[O-])o2)C(=O)N1,-1,1,8,103,23,2,/,
CCC(=NCCO)c1c(O)n(C2CCCCC2)c(=O)[nH]c1=O,2,-2,-1,103,6,-1,/,
COC(=O)C1=C(c2ccc(OC)c(OC)c2)C[C@@H]2CC[C@H]1N2C(=O)NCCNC(C)=O,-3,-2,1,101,1,1,/,
COc1ccc(/C=N/N=C(/N)N[N+](=O)[O-])c(OC)c1,-5,3,-2,101,9,7.9*,5.6*,
Cc1ccc(-n2c(O)c(C=NCCCn3ccnc3)c(=O)[nH]c2=O)cc1,-3,-1,3,108,-4,-1,/,
Cc1ccc(N2C(=O)NC(=O)/C(=C/C=C/c3ccco3)C2=O)cc1,-8,29,3,98,5,0,/,
O=C1NC(=O)N(Cc2cccs2)C(=O)/C1=C/c1ccc(N2CCOCC2)cc1,-8,11,4,99,7,4.7*,3,
O=c1[nH]cnc2nc(-c3ccc(N(CCCl)CCCl)cc3)[nH]c12,-3,4,4,106,-4,5.1*,2,
CCCCN1C(=O)/C(=C/c2ccc(N(C)C)cc2)C(=O)N(Cc2ccco2)C1=O,-5,54*,13,156,34*,5.3*,5.5*,rCAG binder conf=33;DNA CAG counter=10*
COc1ccc2c(C)c(CC(=O)N3C[C@H]4C[C@@H](C3)c3cccc(=O)n3C4)c(=O)oc2c1,-3,0,-2,99,3,2,/,
CN1C(=O)N(C)C(=O)C2(Sc3ccccc3C2=O)C1=O,-2,-1,0,/,-1,59*,1,
COc1ccccc1OCC#CCN1CCCC(C)C1 (stereo unspecified),-1,-7,0,102,1,0,/,
COc1ccc(-c2cc(=NCCCCCC(=O)O)c3cc(C)ccc3o2)cc1,-8,1,0,90,8,6.3*,7.0*!,
C/C=C1/C[N+]2(C)CCC34C(=C(C=O)[C@H]1C[C@@H]32)Nc1ccccc14 (stereo partly specified),-7,3,0,102,1,1,/,
COC(=O)C1=C(c2cccc(C#N)c2)C[C@@H]2CC[C@H]1N2C(=O)N1CCc2cc(OC)c(OC)cc2C1,-6,2,-1,103,4,-1,/,
CCc1ccc(-n2c(O)c(/C=N/NC(=O)c3ccncc3)c(=O)[nH]c2=O)cc1,-6,8,5,/,1,4.7*,4.6*,
CSc1nc(N)c(N=Nc2ccc([As](=O)(O)O)cc2)c(=O)[nH]1,-6,-1,-1,111,0,82*,86*,
